Assay results published in PubChem BioAssay (NCATS).
Inconclusive results are not listed. Calls of active or inactive are those of the source. Unless noted, calls follow the shape of the dose curve; as a rule, active = well fitted curve in the direction sought with a large enough effect; inconclusive = small, poorly fitted or top-dose-only effect, or another doubt; inactive = no such curve, though single readings can be large; an effect the other way counts as inactive or inconclusive. *1 amine or outer side, *2 acyl side, *3 side chain or, on linkers, in order; H or OH if unused. Where a SMILES comes first, the peptide text is derived from it. Bridges are numbered along the chain shown (N, C = ends). [ ]: non-standard residue; d: D form. The star is where a group is joined. X5 = NC1=N[C@@H]([C@H](N[*:1])C(=O)[*:2])C[C@H](O)N1; ΔAla(Z-3-ureido) = NC(=O)N/C=C(\N)C(=O)O; β3hOrn = NCCC[C@H](N)CC(=O)*; Dap = NC[C@H](N)C(=O)O

Columns and labels:
[1] = qHTS Assay for Identifying Gametocytocidal Compounds (AID 743244);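 also: % is scaled to controls: 0 for no effect and ±100 for the full control effect; actives lower the fluorescent signal which means gametocytes are killed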; conditions: P. falciparum 3D7 stage III-V gametocytes, alamarBlue, 72 h; max response: stronger effect = lower value
How it was run: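 Late gametocytes (III–V), P. falciparum 3D7; 72 h drug, then 24 h alamarBlue; resazurin reduction read by fluorescence.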

[2] = qHTS assay to identify small molecule inhibitors of chordoma cells - UCH-1 (AID 1259355); also: % is scaled to controls: 0 for no effect and ±100 for the full control effect; nearly all actives have a fitted effect of over 55% in size
How it was run: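 Cells (800/well) were seeded and left overnight at 37 C, 5% CO2, then treated with drugs at 15 concentrations plus a combination mix of auranofin, camptothecin, doxorubicin, rubitecan and topotecan. Viability after 48hr was read by CellTiter-Glo luminescence.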

[3] = qHTS assay to identify small molecule inhibitors of chordoma cells - UCH-2 (AID 1259356); also: % is scaled to controls: 0 for no effect and ±100 for the full control effect
[4] = qHTS assay for small molecule agonists of the antioxidant response element (ARE) signaling pathway measured by Nrf2-dependant transcriptional activity (AID 720636; active = well fitted curve in the direction sought with a large enough effect in the repeat runs; an effect the other way counts as inactive or inconclusive;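 also: HepG2 cells with an ARE-driven luciferase reporter; % of control where 0% means no effect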)
How it was run: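 First, ARE-luc HepG2 cells attached for 6 hr at 37 C in 1% dialyzed FBS medium. Next, compound or DMSO was added and incubated 16 hr. Finally, ONE-Glo reagent was added and luminescence measured after 30 min.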

[5] = qHTS assay for small molecule agonists of the antioxidant response element (ARE) signaling pathway measured by Nrf2-dependant transcriptional activity - cell viability counter screen (AID 720653; active = well fitted curve in the direction sought with a large enough effect in the repeat runs; an effect the other way counts as inactive or inconclusive; also: % is scaled to controls: 0 for no effect and ±100 for the full control effect); conditions: ARE-bla HepG2 viability, CellTiter-Glo ATP luminescence, 16 h; stronger effect = lower value
How it was run: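 ARE-bla HepG2 cells treated with compounds for 16 h at 37C; this counter screen measures viability as intracellular ATP by CellTiter-Glo luminescence after 30 min at room temperature.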

[6] = qHTS assay for cell viability of HEK293 cells (AID 743288); conditions: ATP luminescence (CellTiter-Glo), 18 h; max response: stronger effect = lower value; also: % is scaled to controls: 0 for no effect and ±100 for the full control effect; nearly all actives have a fitted effect of over 50% in size
How it was run: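 Total intracellular ATP, measured with a luciferase-coupled reagent, indicates the number of viable HEK293 cells. Exposure to test chemicals lasts 18 h at 37 C in 1,536-well format at 2,000 cells/well.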

[7] = qHTS assay for cell viability of the p53RE-bla HCT-116 cell line (AID 743292); also: % is scaled to controls: 0 for no effect and ±100 for the full control effect; nearly all actives have a fitted effect of over 55% in size
How it was run: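 Quantitative high-throughput format: compounds in DMSO were pinned onto p53RE-bla HCT-116 cells (4,000/well) and incubated 16 h at 37 C. Total intracellular ATP, read by CellTiter-Glo luminescence, reflects viable cell number.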

[8] = qHTS profiling for inhibitors of Plasmodium falciparum (3D7) proliferation (AID 743322);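 also: infected erythrocytes exposed to compound for 72 h before lysis; 100% = DMSO vehicle wells and 0% = 0.29 µM artemisinin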; conditions: P. falciparum 3D7 proliferation; at 28.7 µM (top of the series) unless noted
How it was run: (§1)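 Erythrocytes infected with P. falciparum (0.3% parasitemia, 2.5% hematocrit) incubated with compounds 72 h at 37 C, 5% CO2. Lysis with saponin/Triton buffer containing SYBR Green I, overnight at room temperature in the dark; DNA fluorescence (485/535 nm) normalised to 0.29 uM artemisinin and DMSO.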

[9] = qHTS profiling for inhibitors of Plasmodium falciparum (DD2) proliferation (AID 743323; call rule not given here); conditions: lower = more inhibition; at 28.7 µM (top of the series) unless noted
How it was run: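 Parasite proliferation measured via DNA-dye fluorescence, as uninfected erythrocytes lack DNA. Cultures at 0.3% parasitemia and 2.5% hematocrit incubated 72 h with compound; signal scaled between vehicle and 0.29 uM artemisinin wells.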

[10] = qHTS profiling for inhibitors of Plasmodium falciparum (HB3) proliferation (AID 743324); conditions: Plasmodium falciparum HB3 blood-stage proliferation; at 28.7 µM (top of the series) unless noted;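 also: 100% = DMSO vehicle wells and 0% = artemisinin-treated control wells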
How it was run: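 P. falciparum HB3 grown in erythrocytes (0.3% parasitemia, 2.5% hematocrit final) with compound for 72 h at 37 C, 5% CO2. Parasite DNA detected by SYBR Green after saponin/triton lysis overnight; normalized to 0.29 uM artemisinin and DMSO.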

[11] = qHTS profiling of the MIPE4 collection as inhibitors of Plasmodium falciparum (3D7) proliferation (AID 743344; call rule not given here;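 also: scaled between DMSO vehicle wells and 0.29 µM artemisinin as full inhibition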); conditions: P. falciparum 3D7 in erythrocytes, SYBR Green DNA fluorescence, 72 h; at 28.5 µM (top of the series)
How it was run: as §1

[12] = qHTS profiling of the MIPE4 collection as inhibitors of Plasmodium falciparum (DD2) proliferation (AID 743345; call rule not given here); conditions: P. falciparum Dd2 in erythrocytes, SYBR Green DNA, 72 h; at 28.5 µM (top of the series)
How it was run: as §1

[13] = qHTS profiling of the MIPE4 collection as inhibitors of Plasmodium falciparum (DD2) proliferation (Rep 2) (AID 743346; call rule not given here); conditions: P. falciparum Dd2 in erythrocytes, SYBR Green DNA, 72 h; at 28.5 µM (top of the series)
How it was run: as §1

[14] = qHTS profiling of the MIPE4 collection as inhibitors of Plasmodium falciparum (HB3) proliferation (AID 743347; call rule not given here;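 also: plate controls were DMSO vehicle wells for no effect and artemisinin wells for full effect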); conditions: P. falciparum HB3 in erythrocytes, SYBR Green DNA, 72 h; at 28.5 µM (top of the series)
How it was run: as §1

CCOc1ccc(NC(=S)Nc2ccc(OCC)cc2)cc1
max response [1]: 1.34% (inactive) | Potency [2]: inactive | Potency [3]: inactive

CCC(C)[C@@H](N)C(=O)O (some centres not stated)
max response [1]: -1.27% (inactive) | Potency [2]: inactive | Potency [3]: inactive

CCCCCCCCCCCCCCCC(=O)OC[C@H](COP(=O)([O-])OCC[N+](C)(C)C)OC(=O)CCCCCCCCCCCCCCC
max response [1]: 1.23% (inactive) | Potency [2]: inactive | Potency [3]: inactive

N=C(N)n1cccn1
max response [1]: 13.6% (inactive) | Potency [2]: inactive

C=CC(C)(O)CC/C=C(\C)CCC=C(C)C (configuration not stated)
Potency [4]: inactive | max response [5]: 1.82% (inactive) | max response [1]: -0.0803% (inactive) | max response [6]: -7.81% (inactive) | outcome [7]: inactive | Potency [2]: inactive

Cc1c(O)c(=O)ccn1C
max response [1]: 2.04% (inactive) | Potency [2]: inactive

O=[n+]1ccn([O-])c2ccccc21
max response [1]: -5.38% (inactive) | Potency [2]: inactive

Cc1nc(NS(=O)(=O)c2ccc(N)cc2)nc(C)c1Br
max response [1]: 21.7% (inactive) | Potency [2]: inactive

Oc1ccc(Cl)c2c1CCC2
max response [1]: -5.98% (inactive) | Potency [2]: inactive

NCCCC[C@H](N)C(=O)O
max response [1]: 5.86% (inactive) | Potency [2]: inactive

O=C(O)c1ccc(NC(=O)[C@H](Cc2ccc(O)cc2)NC(=O)c2ccccc2)cc1
max response [1]: 0.0398% (inactive) | Potency [2]: inactive

CO/N=C(\C(=O)N[C@@H]1C(=O)N2C(C(=O)[O-])=C(C[n+]3cccc4c3CCC4)CS[C@H]12)c1csc(N)n1
max response [1]: 15.5% (inactive) | Potency [2]: inactive

C#C[C@]1(O)CC[C@@H]2[C@H]3CCC4=CC(=O)CC[C@H]4[C@H]3C(=C)C[C@@]21CC
remaining parasite growth % (stronger effect = lower value) [8]: 38.1% | activity, percent of control [9]: 51.3% | remaining proliferation (% of control), lower = more inhibition [10]: 25.2% | parasite growth, % of DMSO control [11]: 22.9% | parasite growth remaining, % of DMSO control (lower = more inhibition) [12]: 82.2% | parasite growth, % of control (lower = inhibition) [13]: 66.9% | growth, % of control [14]: 44.4% | Potency [2]: inactive | Potency [3]: inactive

CC(=O)[C@H]1CC[C@H]2[C@@H]3C=CC4=CC(=O)CC[C@@]4(C)[C@H]3CC[C@]12C
parasite growth, % of DMSO control [11]: 84.6% | parasite growth remaining, % of DMSO control (lower = more inhibition) [12]: 96.9% | parasite growth, % of control (lower = inhibition) [13]: 165% | growth, % of control [14]: 95.1% | Potency [2]: inactive | Potency [3]: inactive

CCCCCCCCCCCC(=O)N(CCO)CCO
max response [1]: 11.9% (inactive) | Potency [2]: inactive

C[C@H](N)C(=O)N[C@@H](C)P(=O)(O)O
max response [1]: 2.87% (inactive) | Potency [2]: inactive

NCCC[C@H](N)CC(=O)N[C@H]1CNC(=O)[C@H]([C@H]2C[C@H](O)NC(N)=N2)NC(=O)/C(=C/NC(N)=O)NC(=O)[C@H](CO)NC(=O)[C@H](CO)NC1=O (β3hOrn-[Dap]SS[ΔAla(Z-3-ureido)][X5]; lactam 1-C)
max response [1]: 13.7% (inactive) | Potency [2]: inactive

NC(=O)C1c2ccccc2CCc2ccccc21
max response [1]: -4.56% (inactive) | Potency [2]: inactive

COc1ccc(C(=O)CCC(=O)O)c2ccccc12
max response [1]: -11.7% (inactive) | Potency [2]: inactive

CCN(CC)CCOc1ccccc1OC
max response [1]: -0.561% (inactive) | Potency [2]: inactive

C[Si](C)(C)O[Si](C)(C)C
Potency [4]: inactive | max response [5]: -6.75% (inactive) | max response [1]: 4.27% (inactive) | max response [6]: -0.467% (inactive) | Potency [2]: inactive

CC[C@H]1OC(=O)[C@H](C)[C@@H](O[C@H]2C[C@@](C)(OC)[C@@H](O)[C@H](C)O2)C(C)[C@@H](O[C@@H]2O[C@H](C)C[C@H](N(C)C)[C@@H]2O)[C@](C)(OC)C[C@@H](C)C(=O)[C@H](C)[C@@H](O)[C@]1(C)O (some centres not stated)
parasite growth, % of DMSO control [11]: 19.7% | parasite growth remaining, % of DMSO control (lower = more inhibition) [12]: 35.4% | parasite growth, % of control (lower = inhibition) [13]: 38.9% | growth, % of control [14]: 37.4% | Potency [2]: inactive | Potency [3]: inactive

O=C(O)[C@H]1C(=CCO)O[C@H]2CC(=O)N12
parasite growth, % of DMSO control [11]: 93.2% | parasite growth remaining, % of DMSO control (lower = more inhibition) [12]: 103% | parasite growth, % of control (lower = inhibition) [13]: 115% | growth, % of control [14]: 93.1% | Potency [2]: inactive | Potency [3]: inactive

Cc1ncc(COP(=O)(O)O)c(CN)c1O
max response [1]: -10.8% (inactive) | Potency [2]: inactive
